# Unmarked numbers belong to inactive results. Results filed as inconclusive are left out. Active and inactive are the calls of the source. Calls follow the shape of the dose curve; as a rule, active = well fitted curve in the direction sought with a large enough effect; inconclusive = small, poorly fitted or top-dose-only effect, or another doubt; inactive = no such curve, though single readings can be large; an effect the other way counts as inactive or inconclusive.
# Target: Ferritin light chain (Equus caballus) (UniProt P02791)
# Experiment: qHTS Validation Assay for Identification of Novel General Anesthetics (AID 2323); also: % is scaled to controls: 0 for no effect and ±100 for the full control effect
# Conditions: horse apoferritin, anesthetic-site fluorescent probe displacement; series mostly up to 76.9 µM; activity change, negative = inhibition: at the top concentration
# Method in brief: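 Competitive displacement of the profluorescent anesthetic 1-AMA (50% saturated, PBS) from 10 uM apoferritin, 10 min, room temperature. Activity is normalized 380/535 nm fluorescence; concentration-response fitted with a four-parameter Hill equation.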
# Ferritin light chain (Equus caballus), sequence (P02791 2-175 limits assumed): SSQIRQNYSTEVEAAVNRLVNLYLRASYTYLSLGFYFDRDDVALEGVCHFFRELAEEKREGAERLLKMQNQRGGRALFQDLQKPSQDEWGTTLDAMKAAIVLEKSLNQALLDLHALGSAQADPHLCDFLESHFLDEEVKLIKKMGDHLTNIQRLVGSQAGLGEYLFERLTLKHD
row,Structure (SMILES),"activity change, negative = inhibition [%]"
1,O=C(O)[C@@H]1C[C@@H](C(=O)O)N1,-5.84
2,C=C/C(C)=C/[C@@]1(C)SC(=O)C(C)=C1O,-11.2
3,CC(=O)N[C@H](C(=O)O)C(C)(C)SN=O,-3.55
4,NC(=O)C(=O)O,0.341
5,O=C(O)c1cc(=O)c2ccccc2[nH]1,-5.44
6,COc1cc(C(O)CO)ccc1OS(=O)(=O)O (stereo unspecified),-7.96
7,CN(C)c1nc(N)c(C(=O)N=C(N)N)nc1Cl,-11.2
8,C[C@@H](CN1CCC(Cc2ccccc2)CC1)[C@@H](O)c1ccc(O)cc1,-16.7
9,OCC1O[C@H](O)C(Cl)C(O)C1O (stereo partly specified),-1.79
10,CC(=O)SCC[N+](C)(C)C,-1.93
11,CC(C)(C)NCC(O)COc1nsnc1N1CCOCC1 (stereo unspecified),-6.08

# Target: ATP-dependent DNA helicase Q1 (Homo sapiens) (UniProt P46063)
# Experiment: qHTS Validation Assay for Inhibitors of RecQ-Like Dna Helicase 1 (RECQ1) (AID 2353); also: potency is read from the fitted curve at half-maximal effect;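 as to activity change, negative = inhibition: plate controls were DMSO vehicle for no effect and enzyme-free control for full effect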
# Conditions: recombinant RECQ1 helicase DNA unwinding assay; series mostly up to 25.6 µM; activity change, negative = inhibition: at the top concentration
# Method in brief: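 50 nM RECQ1T1 preincubated 15 min with compound in Tris pH 8.0 buffer with MgCl2, DTT, Tween-20 and 2.5 ug/ml poly(dI-dC); started with 200 nM TAMRA/BHQ-2 forked duplex and 2 mM ATP. Unwinding read as fluorescence (525/598 nm), two reads 2 h apart.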
# ATP-dependent DNA helicase Q1 (Homo sapiens), sequence (P46063 whole entry, looked up): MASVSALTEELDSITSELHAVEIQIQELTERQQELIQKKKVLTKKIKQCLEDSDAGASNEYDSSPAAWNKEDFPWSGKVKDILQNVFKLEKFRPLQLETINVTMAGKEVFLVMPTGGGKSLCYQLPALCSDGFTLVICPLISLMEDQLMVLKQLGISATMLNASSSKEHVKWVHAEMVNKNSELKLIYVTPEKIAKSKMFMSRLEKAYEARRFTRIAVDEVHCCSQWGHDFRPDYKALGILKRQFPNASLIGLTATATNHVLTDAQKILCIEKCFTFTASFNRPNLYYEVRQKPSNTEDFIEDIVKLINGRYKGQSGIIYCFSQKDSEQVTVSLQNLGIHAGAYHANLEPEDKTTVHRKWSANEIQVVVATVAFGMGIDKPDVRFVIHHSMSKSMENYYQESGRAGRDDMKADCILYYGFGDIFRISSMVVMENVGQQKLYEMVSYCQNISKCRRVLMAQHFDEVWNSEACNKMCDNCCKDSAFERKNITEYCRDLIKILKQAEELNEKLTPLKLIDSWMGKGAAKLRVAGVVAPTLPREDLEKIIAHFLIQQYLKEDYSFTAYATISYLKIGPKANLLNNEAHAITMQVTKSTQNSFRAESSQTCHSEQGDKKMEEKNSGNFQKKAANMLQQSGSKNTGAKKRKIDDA
Structure (SMILES),"activity change, negative = inhibition [%]",Potency
C=CC(N)CCC(=O)O (stereo unspecified),-7.34,–
O=C(O)c1cc(=O)c2c(Cl)cc(Cl)cc2[nH]1,0.0705,–
c1ccc(-c2ccccn2)nc1,-5.18,–
CN1CCC[C@H]1c1cccnc1,-3.05,–
O=c1[nH]c2cc([N+](=O)[O-])c([N+](=O)[O-])cc2[nH]c1=O,2.13,–
CO/N=C(\C(=O)N[C@@H]1C(=O)N2C(C(=O)O)=C(COC(C)=O)CS[C@H]12)c1csc(N)n1 (stereo in doubt),–,10 µM (active)
Cc1ccc(C(=O)O[C@H](C(=O)O)[C@@H](OC(=O)c2ccc(C)cc2)C(=O)O)cc1 (tested in a mixture with another compound),3.24,–
Brc1c(Br)c(Br)c2n[nH]nc2c1Br,8.2,–
C[N+](C)(CCCCCC[N+](C)(C)CCCN1C(=O)c2cccc3cccc(c23)C1=O)CCCN1C(=O)c2cccc3cccc(c23)C1=O,-74.5,–
CC1(C)CCC=[N+]1[O-],-2.63,–
NCCCCC(=O)O,-3.81,–
S=C(S)OC1CC2CC1C1CCCC21 (stereo unspecified),-1.48,–
O=C(O)CC1CCCc2ccccc2C1O (stereo unspecified),3.19,–
O=C(O)CNC(=O)C(CS)Cc1ccccc1 (stereo unspecified),-4.62,–
NCCCCCCCCCCN,0.427,–
NCCSSCCN,-4.89,–
CN1C2CCC1CC(OC(=O)C(O)c1ccccc1)C2 (stereo unspecified),1.03,–

Structure (SMILES),"activity change, negative = inhibition [%]",Potency
Cn1c(=O)c2[nH]c(-c3ccccc3)nc2n(C)c1=O,3.28,–
CC1CN(S(=O)(=O)c2cccc3cnccc23)CCN1 (stereo unspecified),3.13,–
N=C(N)SCCc1ccc(CCSC(=N)N)cc1,9.03,–
CN[C@H](CC(C)C)C(=O)N[C@H]1C(=O)N[C@@H](CC(N)=O)C(=O)N[C@H]2C(=O)N[C@H]3C(=O)N[C@H](C(=O)N[C@H](C(=O)O)c4cc(O)cc(O)c4-c4cc3ccc4O)[C@H](O)c3ccc(c(Cl)c3)Oc3cc2cc(c3O[C@@H]2O[C@H](CO)[C@@H](O)[C@H](O)[C@H]2O[C@H]2C[C@](C)(N)[C@H](O)[C@H](C)O2)Oc2ccc(cc2Cl)[C@H]1O,-7.81,–
O=C(O)[C@@H]1C[C@@H](C(=O)O)N1,-5.65,–
CCCCCCCCCCCCCCCC(=O)NCC(COP(=O)([O-])OCC[N+](C)(C)C)OCC (stereo unspecified),-6,–
C=C/C(C)=C/[C@@]1(C)SC(=O)C(C)=C1O,–,8.91 µM (active)
CC(=O)N[C@H](C(=O)O)C(C)(C)SN=O,-0.542,–
NC(=O)C(=O)O,3.2,–
O=C(O)c1cc(=O)c2ccccc2[nH]1,-0.828,–
COc1cc(C(O)CO)ccc1OS(=O)(=O)O (stereo unspecified),-3.01,–
CN(C)c1nc(N)c(C(=O)N=C(N)N)nc1Cl,13.8,–
C[C@@H](CN1CCC(Cc2ccccc2)CC1)[C@@H](O)c1ccc(O)cc1,1.11,–
OCC1O[C@H](O)C(Cl)C(O)C1O (stereo partly specified),-0.499,–
CC(=O)SCC[N+](C)(C)C,-0.528,–
CC(C)(C)NCC(O)COc1nsnc1N1CCOCC1 (stereo unspecified),-6.6,–
O=C1O/C(=C/Br)CCC1c1cccc2ccccc12 (stereo unspecified),-12.4,–

# Target: RecQ-like DNA helicase BLM (Homo sapiens) (UniProt P54132)
# Experiment: qHTS Validation Assay for Inhibitors of Bloom's syndrome helicase (BLM) (AID 2364);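 also: plate controls were DMSO vehicle for no effect and enzyme-free control for full effect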
# Conditions: BLM helicase DNA unwinding, fluorescence, in vitro; series mostly up to 57.1 µM; activity change, negative = inhibition: at the top concentration
# Method in brief: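 BLM 50 nM in 25 mM Tris-HCl pH 8.0, 5 mM NaCl, 2 mM MgCl2, 1 mM DTT, 0.01% Tween-20, 2.5 ug/ml poly(dI-dC); 15 min cpd preinc, RT. Start: 200 nM forked DNA + 2 mM ATP (final). TAMRA read, 2 reads 2 h apart.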
# RecQ-like DNA helicase BLM (Homo sapiens), sequence (P54132 whole entry, looked up): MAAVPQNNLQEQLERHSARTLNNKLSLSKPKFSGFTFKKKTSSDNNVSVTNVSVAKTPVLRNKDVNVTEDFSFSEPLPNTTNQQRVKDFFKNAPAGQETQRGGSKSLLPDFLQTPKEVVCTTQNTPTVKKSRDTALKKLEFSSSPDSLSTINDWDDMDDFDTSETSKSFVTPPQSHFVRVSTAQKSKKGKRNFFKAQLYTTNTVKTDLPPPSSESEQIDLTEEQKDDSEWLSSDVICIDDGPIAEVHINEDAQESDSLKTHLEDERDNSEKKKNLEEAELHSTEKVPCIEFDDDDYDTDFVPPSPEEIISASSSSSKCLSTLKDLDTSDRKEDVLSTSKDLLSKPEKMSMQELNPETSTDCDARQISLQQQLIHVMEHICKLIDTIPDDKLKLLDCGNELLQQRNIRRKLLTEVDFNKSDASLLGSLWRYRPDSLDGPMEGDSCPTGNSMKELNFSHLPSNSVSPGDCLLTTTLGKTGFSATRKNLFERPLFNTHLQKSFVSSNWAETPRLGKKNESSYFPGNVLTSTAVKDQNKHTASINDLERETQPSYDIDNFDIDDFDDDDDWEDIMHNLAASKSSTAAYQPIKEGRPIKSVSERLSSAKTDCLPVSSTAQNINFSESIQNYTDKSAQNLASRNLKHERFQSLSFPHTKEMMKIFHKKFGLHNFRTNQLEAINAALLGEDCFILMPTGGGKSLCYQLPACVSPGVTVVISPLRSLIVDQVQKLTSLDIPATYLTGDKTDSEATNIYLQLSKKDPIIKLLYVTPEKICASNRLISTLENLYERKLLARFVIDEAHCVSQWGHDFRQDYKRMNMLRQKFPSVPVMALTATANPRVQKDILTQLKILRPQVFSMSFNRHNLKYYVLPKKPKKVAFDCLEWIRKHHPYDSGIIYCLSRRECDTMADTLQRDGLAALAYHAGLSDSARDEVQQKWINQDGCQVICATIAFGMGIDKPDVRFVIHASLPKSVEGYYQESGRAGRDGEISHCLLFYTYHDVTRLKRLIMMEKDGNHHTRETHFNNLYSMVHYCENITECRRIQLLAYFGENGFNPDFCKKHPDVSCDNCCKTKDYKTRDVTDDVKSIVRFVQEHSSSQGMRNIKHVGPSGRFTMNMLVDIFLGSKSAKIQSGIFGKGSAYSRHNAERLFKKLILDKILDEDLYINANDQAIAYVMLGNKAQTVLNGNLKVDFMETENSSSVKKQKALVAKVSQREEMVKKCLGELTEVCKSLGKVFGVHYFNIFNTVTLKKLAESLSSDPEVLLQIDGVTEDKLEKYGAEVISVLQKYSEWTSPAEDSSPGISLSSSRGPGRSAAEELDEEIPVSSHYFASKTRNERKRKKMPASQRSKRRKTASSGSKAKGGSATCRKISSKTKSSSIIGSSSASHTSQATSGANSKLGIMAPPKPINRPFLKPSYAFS
row,Structure (SMILES),"activity change, negative = inhibition [%]"
1,CO/N=C(\C(=O)N[C@@H]1C(=O)N2C(C(=O)O)=C(COC(C)=O)CS[C@H]12)c1csc(N)n1 (stereo in doubt),-11.1
2,C[N+](C)(CCCCCC[N+](C)(C)CCCN1C(=O)c2cccc3cccc(c23)C1=O)CCCN1C(=O)c2cccc3cccc(c23)C1=O,-96
3,NCCCCCCCCCCN,21.8
4,NCCSSCCN,-6.1
5,CC1CN(S(=O)(=O)c2cccc3cnccc23)CCN1 (stereo unspecified),-7.97
6,CN[C@H](CC(C)C)C(=O)N[C@H]1C(=O)N[C@@H](CC(N)=O)C(=O)N[C@H]2C(=O)N[C@H]3C(=O)N[C@H](C(=O)N[C@H](C(=O)O)c4cc(O)cc(O)c4-c4cc3ccc4O)[C@H](O)c3ccc(c(Cl)c3)Oc3cc2cc(c3O[C@@H]2O[C@H](CO)[C@@H](O)[C@H](O)[C@H]2O[C@H]2C[C@](C)(N)[C@H](O)[C@H](C)O2)Oc2ccc(cc2Cl)[C@H]1O,-5.8
7,CC(=O)N[C@H](C(=O)O)C(C)(C)SN=O,-8.84
8,O=C(O)c1cc(=O)c2ccccc2[nH]1,-0.728
9,COc1cc(C(O)CO)ccc1OS(=O)(=O)O (stereo unspecified),-5.41
10,CN(C)c1nc(N)c(C(=O)N=C(N)N)nc1Cl,31.1
11,C[C@@H](CN1CCC(Cc2ccccc2)CC1)[C@@H](O)c1ccc(O)cc1,-7.18

# — PubChem BioAssay (NCATS)
